Compounds with a hit are over-represented: about 1.6% of the library has one in this group of screens.
F-actin modifier – modifiers of F-actin cytoskeleton organization, primary screen, imaging, HUVEC, phalloidin staining, high-content imaging; inhibition, % at 2 µM; actives 0.18% (n = 91,000); HUVEC TNFa F-actin phalloidin imaging;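 active = inhibition above the batch mean plus 3 SD and confirmed as a hit by visual image inspection, cut at about 30% in these data, passing the limit was not always enough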
E-sel TNF inh – E-selectin induction blockers in HUVEC – imaging, immunofluorescence, high content, primary screen | HUVEC TNFa-induced E-selectin immunofluorescence | inhibition, % at 2 µM | actives 0.71% (n = 120,000) | AID 1246, 2008;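 active = inhibition above the batch mean plus 3 SD, and confirmed as a hit on visual image review, cut at about 43% in these data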;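 note: 0% = TNF-stimulated DMSO wells and 100% = unstimulated control wells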
TNFa cytotox – cytotoxicity in TNFa-stimulated HUVEC, primary screen, cytotoxicity control for VCAM1 expression modulator project, imaging, Hoechst nuclei count | HUVEC TNFalpha-stimulated, Hoechst cell count | actives 0.17% (n = 93,000) | cell count reduction, % at 2 µM;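 active = cell count reduction exceeding the screen mean by over 5 SD, scaled to untreated wells per plate, cut at about 78% in these data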;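 note: cells counted after 24 h of TNF alpha exposure following the 1 h pretreatment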
Insulin prom inh – inhibitors of insulin promoter-driven GFP, primary screen, imaging, TRM-6 cells (human fetal islet line), eGFP reporter, cell count; reporter expression induced with tamoxifen; inhibition, % at 2 µM; actives 0.9% (n = 130,000); AID 1273, 2008;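 active = inhibition above the mean plus 3 SD, with well images judged a real hit on visual review, cut at about 60% in these data, passing the limit was not always enough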
Phagocytosis inh – inhibitors of macrophage phagocytosis, primary screen, imaging, J774A.1 cells, IgG beads. inhibition, % at 5 µM. J774A.1 macrophage IgG-bead phagocytosis. actives 0.07% (n = 110,000);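 active = inhibition above the mean of the plate negative controls plus 5 SD, cut at about 13% in these data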;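 note: phagocytic index as fraction of beads internalized from green versus red external bead signal; plate controls were DMSO negative control for no effect and cytochalasin-D positive control for full effect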
VCAM1 TNFa inh – inhibitors of TNFa-induced VCAM1 expression, primary screen, imaging, HUVEC, TNFa stimulus, immunofluorescence | HUVEC TNFa-induced VCAM-1 immunofluorescence, high-content imaging | inhibition, % at 2 µM | actives 0.48% (n = 95,000) | AID 802, 2007;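 active = inhibition above the batch mean plus 3 SD, with images confirmed as a hit by eye, cut at about 37% in these data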;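 note: 0% = TNF-stimulated DMSO wells and 100% = unstimulated control wells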
* marks the source's active call; other numbers are inactive results.

`COc1ccc(N=C2SCC(=O)N2c2ccc(OC)cc2)cc1` gave F-actin modifier -7, E-sel TNF inh 87*, TNFa cytotox -9, Phagocytosis inh 0 and VCAM1 TNFa inh -15.
Screening Cc1ccc(S(=O)(=O)N2CCCCC2)cc1NC(=O)COC(=O)c1ccc(O)cc1 returned E-sel TNF inh 7.
O=C(CSc1n[nH]c(-c2cccs2)n1)NCc1ccc2c(c1)OCO2 was read as F-actin modifier 4, E-sel TNF inh 7, TNFa cytotox 4, Insulin prom inh -387, Phagocytosis inh 0 and VCAM1 TNFa inh -32.
`Cc1cccc(N/N=C(\C#N)S(=O)(=O)C(C)(C)C)c1` gave E-sel TNF inh -33 and Insulin prom inh 91*.
`CN(Cc1ccccc1)C(=S)NC(=O)C1CCCCC1` gave E-sel TNF inh 93* and Phagocytosis inh -6.
Screening OC(Cc1cccnc1)(Cc1cccnc1)c1cc2ccccc2[nH]1 returned Insulin prom inh 28 and Phagocytosis inh -5.
For O=Cc1c[nH]c2ccc(S(=O)(=O)N3CCOCC3)cc12 the results were E-sel TNF inh -7, Insulin prom inh 33 and Phagocytosis inh -2.
Screening CCOc1ccc2[nH]c(=O)c(CN(Cc3ccccc3)C(=O)N3CCCC3)cc2c1 returned F-actin modifier 50*, E-sel TNF inh -2, TNFa cytotox -39, Insulin prom inh 46, Phagocytosis inh 1 and VCAM1 TNFa inh 9.
COc1ccc(C(=O)N2CCN(C(C)=O)CC2)cc1S(=O)(=O)N1CCOCC1 was read as Insulin prom inh 45.
For O=c1[nH]c(-c2ccccn2)cc2ccccc12 the results were E-sel TNF inh 18, Insulin prom inh 67* and Phagocytosis inh -5.
Screening COc1ccc2nc(NC(=O)CSC3=NCCS3)sc2c1 returned F-actin modifier 22, E-sel TNF inh 100*, TNFa cytotox 17, Insulin prom inh 46, Phagocytosis inh -1 and VCAM1 TNFa inh -6.
O=C(NCc1ccccc1)N1CCN(c2ccc(Cl)c(Cl)c2)CC1 was read as F-actin modifier -29, E-sel TNF inh 71*, TNFa cytotox -13, Phagocytosis inh 0 and VCAM1 TNFa inh 4.
For CCCCCn1nc(C)c(/C=N/NC(=O)c2ccoc2C)c1C the results were F-actin modifier -3, E-sel TNF inh 0, TNFa cytotox -2, Insulin prom inh 93* and VCAM1 TNFa inh 20.
`CCOc1cccc(C(=O)NC(=S)Nc2ccc(N3CCCC3)cc2)c1` gave F-actin modifier 10, E-sel TNF inh 53*, TNFa cytotox -16, Insulin prom inh 15, Phagocytosis inh 0 and VCAM1 TNFa inh -2.
O=C(c1ccccc1)N1CCc2ccccc21 was read as F-actin modifier 13, E-sel TNF inh 14, TNFa cytotox 0, Insulin prom inh 0, Phagocytosis inh 3 and VCAM1 TNFa inh -7.
For CC(C)CC(N=Cc1c(O)c2ccccc2oc1=O)C(=O)O (centres undefined) the results were Insulin prom inh -67.
O=C(CN1C(=O)S/C(=C/c2ccncc2)C1=O)N1CCOCC1 was read as Insulin prom inh -15 and Phagocytosis inh -3.
`CC(=O)NC1=NN(C(C)=O)C(c2ccc(F)cc2)S1` (centres undefined) gave Insulin prom inh 83*.
Screening O=C(Nc1cccc(Cl)c1)/C(=C\c1cccnc1)NC(=O)c1ccco1 returned Insulin prom inh 67*.
CCC(CO)N=C1CC(C)(C)CC(=O)/C1=C(/O)CCCN1C(=O)c2ccccc2C1=O (centres undefined) was read as Insulin prom inh 33.
Screening CC(C)(C)c1nn2cnnc2n(/N=C/c2cccc3ccccc23)c1=O returned E-sel TNF inh -42 and Phagocytosis inh -6.
For Cc1cc(NC(=O)c2ccccc2[N+](=O)[O-])ccc1Br the results were E-sel TNF inh -24.
For COc1ccc(N(CC(=O)Nc2ccc3c(c2)OCO3)S(C)(=O)=O)c(OC)c1 the results were F-actin modifier -14, E-sel TNF inh 64*, TNFa cytotox -10, Insulin prom inh 42, Phagocytosis inh 0 and VCAM1 TNFa inh 6.
`Cc1cc(C)cc(-n2nnnc2SCC(=O)Nc2nc(-c3ccc(Cl)cc3)cs2)c1` gave F-actin modifier 45*, E-sel TNF inh -5, TNFa cytotox -24, Phagocytosis inh 0 and VCAM1 TNFa inh 10.
`Cc1cc(=O)n2nc(-c3ccccc3)sc2c1C#N` gave E-sel TNF inh 95*, Insulin prom inh 9 and Phagocytosis inh 0.
CN1C(=O)C2(NCCc3c2[nH]c2ccccc32)c2ccccc21 (centres undefined) was read as F-actin modifier -3, E-sel TNF inh 12, Insulin prom inh 15, Phagocytosis inh 4 and VCAM1 TNFa inh 53*.
COc1ccc2cc3c(N)nn(C(=O)Cc4ccccc4OC)c3nc2c1 was read as F-actin modifier -16, TNFa cytotox 8, Phagocytosis inh 0 and VCAM1 TNFa inh -5.
CCC(C(=O)N1CCc2cc(OC)c(OC)cc2C1)c1ccccc1 (centres undefined) was read as F-actin modifier 30, E-sel TNF inh 100*, TNFa cytotox -18, Insulin prom inh 29, Phagocytosis inh 0 and VCAM1 TNFa inh 12.
Screening O=C(CN1CCN(c2ccccc2)CC1)Nc1ccccc1C(F)(F)F returned E-sel TNF inh -25, Insulin prom inh 88* and Phagocytosis inh -4.
`CCCn1nnc(NC(=O)COc2ccc(Cl)cc2)n1` gave F-actin modifier -2, E-sel TNF inh 10, TNFa cytotox -23, Insulin prom inh 7, Phagocytosis inh -2 and VCAM1 TNFa inh 8.
Screening Cc1csc(NC(=O)CSc2nnc(-c3cccs3)n2C)n1 returned F-actin modifier 65*, E-sel TNF inh -13, TNFa cytotox -27, Phagocytosis inh 0 and VCAM1 TNFa inh 12.
For COC(=O)c1sc2nc(C)cc(C)c2c1N the results were Insulin prom inh 35.
For CC1(C)Cc2c(sc3nn[nH]c(=O)c23)CO1 the results were F-actin modifier -31, TNFa cytotox -12, Phagocytosis inh 0 and VCAM1 TNFa inh 1.
CCCCc1c(O)nc(SCC(=O)Nc2ccc3c(c2)CCC3)[nH]c1=O was read as E-sel TNF inh 60* and Phagocytosis inh -1.

Bioassay records deposited in PubChem BioAssay by several laboratories.
